About 83,000 compounds went through this panel and 20% of them were active in at least one assay; those are over-represented in the sample as a whole.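 Cells were grown in 96-well plates and exposed to the test compound at a single concentration for 48 hours; results are reported as percent growth, with values below 10 considered active.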 Calls of active or inactive are those of the source.

This assay concerns MDA-MB-468 breast. Briefly: NCI-60 one-dose screen, 48 h (100 = growth as untreated, 0 = no growth, -100 = all killed). Conditions: 10 µM unless noted.
Regarding `CC(=O)Cc1cc(-c2cc(CC(C)=O)[nH]n2)n[nH]1`, the growth is 103% (inactive). In the case of `O=C(N/N=C\c1ccc(Cl)cc1Cl)c1ccncc1`, the growth is 110% (inactive). As for `OCCN1CCCCCCC1`, the growth was 101% (inactive). With `C[C@@H]1C[C@H]2C(=O)O[C@@H](C)[C@H](NC(=O)[C@H](Cc3cc(F)cc(F)c3)NC(=O)Nc3ccc(C4CC4)cc3F)C(=O)N3CCC[C@H]3C(=O)N3CCCC[C@H]3C(=O)N[C@@H](C)C(=O)N2C1` the figure was -16.1% (active); with `CCN1CCN(c2nc3ccccc3c3c(=O)c4cc(F)ccc4sc23)CC1`, 70.9% (inactive); with `O=S(=O)(NCCCNc1cc(-c2cn(-c3ccccc3)nc2-c2ccccc2)ccn1)c1ccc(C(F)(F)F)cc1`, 40.7% (inactive). Turning to `COc1ccc(-c2nc3ccc(-c4nc5ccc(N6CCN(C)CC6)cc5[nH]4)cc3[nH]2)cc1OC`, the growth was -30.1% (active). `O=C(Nc1ccc(F)cc1)ON=C1CCCCC1`: the growth was 105% [100 µM] (inactive). As for `COc1cc(C(=O)C[n+]2ccccc2)ccc1OC(C)=O`, the figure is 101% (inactive); as for `O=C(N/N=C\c1ccccc1S(=O)(=O)O)N/N=C/c1ccccc1S(=O)(=O)O`, 101% (inactive); as for `CN(C)CCOC(=O)Nc1ccc(Cc2ccc(NC(=O)OCCN(C)C)cc2)cc1`, 40.4% [100 µM] (inactive). With `Brc1ccc(-c2nn(-c3ccccc3)cc2-c2nn[nH]n2)s1`, the growth is 98.8% (inactive). Consider `CCCCCCCC/C=C\CCCCCCCCOc1ccccc1CC(=O)NCC[N+](C)(C)C`, for which the growth was 68.9% (inactive).

For the compound `CCCCN(CCCC)CC(O)c1ccc(OCc2ccccc2)c2ccccc12` (centres undefined), the growth was 114% (inactive).

In the case of `Cc1cc(C)c(NC(=O)c2sc3nc4c(cc3c2N)C(=O)CCC4)c(C)c1`, the growth is -27.2% (active). `CCOC(=O)c1ccc2c(c1)ncn2-c1ccc(NC(=O)Nc2cccc(C)c2)cc1`: the growth was 116% (inactive). With `N#Cc1ccc(C(F)(F)F)nc1N1CCC(C(=O)Nc2ccc(Cl)cc2)CC1` the figure was 69.2% (inactive); with `COc1cc2c(cc1I)-c1c(cc(OC)c(OC)c1OC)CC[C@@H]2NC(C)=O`, -6.02% (active).

On to `O=[N+]([O-])c1cccc(N=Cc2ccc3c(c2)OCO3)c1`, for which the growth was 103% (inactive). As for `COC(=O)/C=C1/SC(=Nc2ccc([N+](=O)[O-])cc2)N(CCc2c[nH]c3ccc(O)cc23)C1=O`, the figure is 56.8% (inactive). As to `COc1ccc(/C=N/NC(=O)c2cnn(CC(O)Cc3ccccc3)c2N)cc1OC1CCCC1` (centres undefined), the growth is 93.4% (inactive). With `COc1ccc2oc(=O)cc(-c3c(C#N)c(N)n4nc(N)c(C#N)c4c3C#N)c2c1` the figure was 94.7% (inactive); with `Fc1ccc(COc2ccc(Nc3ncnc4sc5c(c34)CCCC5)cc2)cc1`, 93.9% (inactive); with `Cc1ccc(/C=C(\C#N)C(=O)Nc2ncc(Cc3cc(Cl)ccc3Cl)s2)o1`, 69.6% (inactive). As for `CCc1ccc2c(c1)N(CCO)C1=C(C(=O)OC1)C2c1cccc(Cl)c1` (centres undefined), the figure is 20.1% (inactive). In the case of `COc1cc(C2CC(c3cccc(Nc4ccnc5cc(Cl)ccc45)c3)=NN2c2ccccc2)cc(OC)c1OC` (centres undefined), the growth is 82.1% (inactive). With `Nc1nc(-c2cccc(Br)c2)cc(-c2cc3ccccc3oc2=O)n1` the figure was 91.8% (inactive); with `CCNC(=O)N1CCc2cc(OC)c(OCCc3ccc(OC)nc3)cc2C1c1ccc(C)cc1C` (centres undefined), 8.04% (active); with `Cc1cc(-c2ccc3nc(N)sc3c2)nc2ccc3[nH]ncc3c12`, 5.34% (active).

Turning to `C=CC(=O)Nc1ccc(Nc2nccc(-c3ccc(N4CCCC4)c(C#N)c3)n2)cc1`, the growth is -9.73% (active). With `CCCNC(=O)Oc1ccc(/C(=C(/C)Cc2ccc(OC)cc2)c2ccc(OCCCN(C)C)cc2)cc1` the figure was 73.6% (inactive). With `CCOC(=O)c1c(C)oc2ncnc(N3CCN(C(=O)COc4ccc(C(C)(C)C)cc4)CC3)c12` the figure was 60.9% (inactive).

On to `CCCCCCCC/C=C\CCCCCCCCOc1ccc(CC(=O)NCC[N+]2(C)CCOCC2)cc1`, for which the growth is 43.9% (inactive).

With `Oc1ccc(Cl)cc1-c1cc(-c2ccccc2Cl)[nH]n1`, the growth is 3.92% (active). As for `Cn1cc(C(=O)c2nc(-c3c[nH]c4ccc(Br)cc34)no2)c2cc(Br)ccc21`, the figure is 66.1% (inactive); as for `COc1ccc(OC2=C(C#N)C(=N)N3c4ccccc4Sc4ccccc4C3N2)cc1` (centres undefined), 94.5% (inactive); as for `COc1ccc(Oc2c(I)cc(CC(NC(C)=O)C(=O)O)cc2I)cc1` (centres undefined), 75.8% (inactive). Regarding `COc1ccc2cc(-c3cnc4nonc4n3)ccc2c1`, the growth is -2.09% (active).

With `CC(C)CC(=O)Nc1n[nH]c2c1CN(C(=O)C1CCN(C)CC1)C2(C)C`, the growth is -44.3% (active).

These data come from PubChem BioAssay (NCI).
